Measles CPE – protection of cells from measles virus; protection (pct of control), % at 4 µM; AID 841; Measles virus-infected cells, CPE protection, absorbance; 140,000 compounds, 1.5% hits; in the data active = protection mostly above about 24%, no sharp cut-off; inactive = mostly below about 26%
LYP act – activators of human LYP (PTPN22) phosphatase; activation, % at 2 µM; recombinant LYP, DiFMUP fluorescence; 0 = plate median, 100 = signal doubled; 96,000 compounds, 0.11% hits;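 active = activation at 2 µM above a set limit, the mean plus 5 SD, cut at about 37% in these data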
Target sequence (Q9Y2R2 whole entry, looked up): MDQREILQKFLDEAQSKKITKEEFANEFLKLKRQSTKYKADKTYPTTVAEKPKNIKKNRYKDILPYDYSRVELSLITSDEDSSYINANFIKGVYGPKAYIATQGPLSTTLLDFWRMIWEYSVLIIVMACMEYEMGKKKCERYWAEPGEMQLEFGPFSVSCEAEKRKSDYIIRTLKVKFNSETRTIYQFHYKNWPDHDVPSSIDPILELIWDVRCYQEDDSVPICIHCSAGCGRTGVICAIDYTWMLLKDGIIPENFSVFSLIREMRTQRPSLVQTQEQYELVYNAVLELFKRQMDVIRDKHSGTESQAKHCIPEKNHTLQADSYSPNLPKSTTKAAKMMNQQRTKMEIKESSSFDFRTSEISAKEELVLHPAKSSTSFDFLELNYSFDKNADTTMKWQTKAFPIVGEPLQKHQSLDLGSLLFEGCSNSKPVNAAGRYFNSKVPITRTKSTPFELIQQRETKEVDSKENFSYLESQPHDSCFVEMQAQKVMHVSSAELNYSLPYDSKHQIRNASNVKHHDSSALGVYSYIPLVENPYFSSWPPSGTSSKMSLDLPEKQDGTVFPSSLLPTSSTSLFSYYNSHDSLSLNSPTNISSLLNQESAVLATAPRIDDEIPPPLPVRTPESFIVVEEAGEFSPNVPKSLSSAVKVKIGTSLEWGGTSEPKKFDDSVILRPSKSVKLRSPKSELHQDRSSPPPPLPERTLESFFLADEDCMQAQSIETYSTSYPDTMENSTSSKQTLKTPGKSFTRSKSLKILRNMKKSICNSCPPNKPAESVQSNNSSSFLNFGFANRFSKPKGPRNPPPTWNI
sEH act – activators of human soluble epoxide hydrolase | purified human sEH enzymatic activity, activator screen | activation, % at 2 µM | 91,000 compounds, 0.04% hits; in the data active = activation above about 37%
sEH inhibitor – soluble epoxide hydrolase (human) inhibition; P34913; recombinant human sEH enzymatic activity assay; inhibition, % at 2 µM; 91,000 compounds, 0.34% hits; in the data active = inhibition above about 80%
LYP inh 2 – LYP (human) phosphatase inhibition; recombinant LYP catalytic domain, DiFMUP fluorescence; inhibition, % at 2 µM; 96,000 compounds, 0.21% hits;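 active = inhibition at 2 µM at or above a set limit, the screen mean plus 3 SD, cut at about 24% in these data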
Hits are given with their value; . = inactive; / = not tested or not shown. Hits are enriched below; roughly 1.7% of the tested compounds scored in any of these assays.

SMILES | Measles CPE | LYP act | sEH act | sEH inhibitor | LYP inh 2
COCCN(C(=O)Cc1cccs1)C(C(=O)NCc1ccc(OC)cc1)c1ccc(OC)cc1 (stereo unspecified) | 40 | / | / | / | /
O=C(Nc1cccc(Cl)c1)C1CCCN(S(=O)(=O)c2cnc[nH]2)C1 (stereo unspecified) | . | . | / | / | .
C=CCN1C(c2ccccc2)=CS/C1=C(/C#N)c1nnc(N2CCOCC2)n1-c1ccccc1 | 52 | / | / | / | /
O=C(Cc1nn[nH]n1)c1ccccc1O | . | / | / | / | /
COc1ccc2c(c1)C1CC(C)(NC(=O)C1S(=O)(=O)c1ccc(F)cc1)O2 (stereo unspecified) | 69 | / | / | / | /
O=C(NCC1CCCO1)c1ccc(S(=O)(=O)N2CCC(c3nc4ccc(Cl)cc4[nH]3)CC2)cc1 (stereo unspecified) | . | . | . | 81 | .
Oc1ccc(C=Nc2ccccc2-c2nc3ccccc3[nH]2)c(O)c1 | . | / | / | / | /
Cc1ccc2c(c1)nnn2C1CCN(C(=O)NC23CC4CC(CC(C4)C2)C3)CC1 | . | . | . | 85 | .
O=C(O)CCC(=O)NNC(=O)c1cccc(Br)c1 | 59 | / | / | / | /
CCN(CC)S(=O)(=O)c1cc(NC(=O)C(C)N2CCN(Cc3ccc4c(c3)OCO4)CC2)ccc1C (stereo unspecified) | . | / | / | / | /
COC(=O)CCn1nnc(-c2ccc(C)cc2)n1 | . | . | . | . | .
NC(=O)CC[C@@H]1NC(=O)[C@H](CO)NC(=O)c2cc([N+](=O)[O-])cc(I)c2NCC[C@@H](C(N)=O)NC(=O)[C@H](Cc2ccc(O)cc2)NC1=O | . | / | / | / | /
COC(=O)CCC(=O)NNC(=O)c1cccc(Br)c1 | . | / | / | / | /
COc1ccccc1N1C(=O)C2C(c3ccccc3F)NN(C(=O)c3ccc(C)cc3)C2C1=O (stereo unspecified) | 50.6 | / | / | / | /
COc1ccc(C(=O)Cc2ccc(OC)c(OC)c2)c(OC)c1 | 61 | . | . | . | .
O=C(NCc1ccc(F)cc1)c1ccc(S(=O)(=O)Nc2cccc(C(F)(F)F)c2)cc1 | . | / | / | / | /
COc1ccccc1NC(=O)CSc1nnc(Cn2c(=O)sc3ccccc32)n1C | . | / | / | / | /
CCN(CC)C(C(=O)Nc1ccc(C(C)C)cc1)c1ccc2c(c1)OCO2 (stereo unspecified) | . | . | 38 | . | .
CC(C)NC(=S)NCc1cccnc1 | 51 | / | / | / | /
COC(=O)C/C=C/[C@@H](C)[C@@H](/C=N/OC[C@@H](C)[C@H](OCc1ccccc1)C(C)C)NS(=O)(=O)c1ccc(C)cc1 | . | / | / | / | /
CCC(C)c1ccc(NC(=O)C2CCN(c3ncccn3)CC2)cc1 (stereo unspecified) | . | . | . | 99 | .
CC1(C)CC(=O)C(C=Nc2ccncc2)=C(O)C1 | / | . | . | . | .
COc1ccc(CNC(N)=O)cc1OC | . | . | . | . | .
Cn1cc(Br)c(C(=O)N2CCN(c3cccc(Cl)c3)CC2)n1 | . | . | . | . | .
COc1ccccc1N1CCN(CC(=O)Nc2sccc2C#N)CC1 | . | / | / | / | /
SMILES | Measles CPE | LYP act | sEH act | sEH inhibitor | LYP inh 2
COc1cc2cc(CN(Cc3cccnc3)C(=O)NCc3ccccc3)c(=O)[nH]c2cc1OC | 48 | . | . | . | .
CCOC(=O)N1C(=O)C2(CCCCC2)N(c2ccccc2Cl)C1=S | . | / | / | / | /
O=C(/C=C/c1cc([N+](=O)[O-])ccc1OC(F)F)Nc1cccc2ccccc12 | . | / | / | / | /
COC(=O)c1ccc(CNC(=O)COC(=O)C2CCC(C(C)(C)C)CC2)cc1 (stereo unspecified) | . | / | / | / | /
COc1ccc(C/C(C)=N/NC(=O)c2cccnc2)cc1 | . | / | / | / | /
CCc1cc(C(=O)Cc2cnn(-c3ccccc3)c2)c(O)cc1O | . | . | / | / | .
CCN(CC)S(=O)(=O)c1ccc(OC)c(NC(=S)Nc2cccc(C)c2)c1 | . | / | / | / | /
OC(Cc1nc2ccccc2[nH]1)c1ccccc1Cl (stereo unspecified) | 51.3 | . | . | . | .
CCc1ccccc1N(C1=NCCCS1)S(=O)(=O)c1ccc(C(C)(C)C)cc1 | . | / | / | / | /
COc1cc(NC(=O)c2cccc(Cl)c2)c(OC)cc1NC(=O)CN1CCOCC1 | 73 | . | . | . | .
COc1ccc(Cl)cc1NC(=O)Cn1cccc1 | 34 | . | . | . | .
COc1ccc(COCC(O)CN2CCOCC2)cc1OC (stereo unspecified) | . | . | . | . | .
CCOC(=O)Cc1csc(NC(=S)NC(=O)c2ccc(C)cc2)n1 | . | / | / | / | /
O=C(Nc1ccc(N2CCCCC2)c(Cl)c1)c1cccnc1 | 60.9 | . | . | . | .
Cc1ccc(CNC(=O)CCC(=O)c2cccs2)cc1 | 60 | . | . | . | .
COc1cccc(C2CC(c3c(-c4ccccc4)c4cc(Cl)ccc4[nH]c3=O)=NN2S(C)(=O)=O)c1OC (stereo unspecified) | 68 | . | . | . | .
COc1ccc(NC(=O)C2CCCO2)cc1Cl (stereo unspecified) | . | . | . | . | 24
O=C(NCCCn1ccnc1)c1cc2cc([N+](=O)[O-])ccc2oc1=O | . | / | / | / | /
O=C(COc1ccc(C(=O)c2ccccc2)cc1)NCC(=O)Nc1ccccc1Br | . | / | / | / | /
Clc1ccccc1-c1nnc2sc(-c3ccccn3)nn12 | . | . | 37.7 | . | .
COc1ccccc1-n1c(SCC(=O)NC2CCCCC2)nc2c(c1=O)SCC2 | 54 | . | . | . | .
O=C(NCCCN1CCCC1=O)c1ccc2c(c1)ncn2C1CCCCC1 | 41 | / | / | / | /
CC(C)CC(=O)N1CC(C)N(C(=O)CC(C)C)CC1C (stereo unspecified) | . | / | / | / | /
CCOc1ccc(N/C=C\C(=O)c2ccc3c(c2)OCO3)cc1 | 42 | . | . | . | .
CCCCOC(=O)Oc1ccc2c(=O)c(Oc3cc(C)cc(C)c3)coc2c1 | . | / | / | / | /
SMILES | Measles CPE | LYP act | sEH act | sEH inhibitor | LYP inh 2
CC(C)NC(=O)COC(=O)c1cc(F)c(F)cc1Cl | . | . | . | . | .
CCn1c(SCc2ccc(F)cc2)nnc1-c1nn(-c2ccccc2)ccc1=O | 54.6 | . | . | . | .
O=C(CSc1nnc(-c2cccs2)n1-c1ccccc1)N1CCOCC1 | 38 | . | . | . | .
O=C1C=C(c2ccccc2)OC(=O)C1C(=O)c1ccccc1 (stereo unspecified) | 27 | . | . | . | .
Cc1ccc(S(=O)(=O)N(C)CCCC(=O)Nc2ccc(C)cc2C)cc1 | . | / | / | / | /
CCN(CC)CCNc1nc(-c2ccccc2)nnc1C(F)(F)F | 42.8 | . | . | . | .
CCc1nc2ccccc2[nH]1 | . | . | . | . | .
O=C(Nc1ccccc1)OCCNC(=O)c1cccc(Cl)c1 | 29 | . | . | . | .
Nc1c2c(nc3ccc(Br)cc13)N(c1ccccc1)CC2 | . | . | . | . | .
CCOc1ccc(-n2c(SCC(=O)c3c(N)n(C)c(=O)n(C)c3=O)nnc2-c2cccnc2)cc1 | . | / | / | / | /
CCC(C)c1ccc(NC(=S)NCc2cccnc2)cc1 (stereo unspecified) | . | / | / | / | /
Oc1ccccc1C=Nc1ccccc1-c1nc2ccccc2[nH]1 | 58 | / | / | / | /
CCCCC(CC)CNC(=O)CN(C)S(=O)(=O)c1cccc2nsnc12 (stereo unspecified) | 38 | . | / | / | .
Cc1ccc(C(=O)N/C(=C\c2sccc2C)C(=O)NCc2ccncc2)cc1 | . | / | / | / | /
COc1ccc(Cn2c(C3CC3)nc3ccc(NC(=O)c4ccco4)cc3c2=O)cc1 | 36.5 | . | / | / | .
COc1ccccc1-c1c(C(F)(F)F)oc2cc(OCC(=O)Nc3cc(C)ccc3C)ccc2c1=O | . | / | / | / | /
CCN=C1S/C(=C\c2sccc2C)C(=O)N1CC | . | / | / | / | /
CCOC(=O)c1c(NC(=O)CSc2nc3ccccc3c(=O)n2-c2ccc(F)cc2)sc(C(C)=O)c1C | 33 | / | / | / | /
O=C(c1ccc(CN2CCOCC2)cc1)N1CCN(c2cccc(Cl)c2)CC1 | . | . | . | . | .

Screening data as filed in PubChem BioAssay.
